# This is part of a sample that, as a whole, favours compounds with a hit. Of some 83,000 tested, about 20% had one in any assay.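 Testing used 96-well plates and a 48-hour single-concentration exposure. Example: -40 means 40% of the starting cells died.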 A number with no mark means an inactive call. Calls of active or inactive are those of the source. Rule for the calls: active = growth percent below 10; inactive = the rest.
# Experiments:
# Assay in all cases: NCI-60 one-dose screen, 48 h (100 = growth as untreated, 0 = no growth, -100 = all killed)
# Conditions in all cases: 10 µM
# [1] = system: NCI-H23 lung
# [2] = system: NCI-H226 lung
# [3] = system: NCI-H322M lung
# [4] = system: NCI-H460 lung
# [5] = system: NCI-H522 lung
# [6] = system: 786-0 renal
# [7] = system: COLO 205 colon
# [8] = system: DU-145 prostate
# [9] = system: K-562 leukemia
# [10] = system: MALME-3M melanoma
# [11] = system: RXF 393 renal
# [12] = system: SF-268 CNS
# [13] = system: SF-295 CNS
# [14] = system: SF-539 CNS
# [15] = system: UACC-257 melanoma
# [16] = system: M14 melanoma
# [17] = system: A549/ATCC NSCLC
# [18] = system: MDA-MB-231 breast
SMILES,growth [1],growth [2],growth [3],growth [4],growth [5],growth [6],growth [7],growth [8],growth [9],growth [10],growth [11],growth [12],growth [13],growth [14],growth [15],growth [16],growth [17],growth [18]
CC(=O)Nc1cc2c(cc1Cl)Cc1cc(Cl)ccc1-2,77.1%,83%,96%,95.9%,79.6%,112%,105%,106%,108%,113%,98.7%,88.4%,109%,88.1%,88.9%,106%,–,–
COc1cc(C2CC(c3cc(Cl)c(C)cc3O)=NN2c2ccc(S(N)(=O)=O)cc2)cc(OC)c1OC (stereo unspecified),3.07% (active),23.5%,41.3%,-67.7% (active),8.94% (active),–,-100% (active),35.9%,–,31.9%,-2.73% (active),24.6%,22%,2.6% (active),44.7%,-26.5% (active),24.2%,-8.53% (active)
CC(C)(C)c1ccc(S(=O)(=O)N[C@H]2CC[C@H]3[C@@H]4CCc5cc(OS(=O)(=O)O)ccc5[C@H]4CC[C@]23C)cc1,56.8%,52.4%,61%,26.2%,–,50%,13.8%,63.3%,22%,41.8%,9.08% (active),51.2%,44.7%,82.4%,68.2%,54.2%,31.6%,26.4%
C[C@]12CC[C@@H]3c4ccc(OS(=O)(=O)O)cc4CC[C@H]3[C@@H]1CC[C@@H]2NS(=O)(=O)c1ccc(-c2ccccc2)cc1,61.5%,68.4%,86.9%,43.3%,44.4%,69.6%,47.4%,75.3%,26.8%,60.8%,53.1%,69.8%,–,90.1%,77.2%,62.8%,36.3%,84.3%

# Source: PubChem BioAssay (NCI)
